High-throughput results deposited in PubChem by several laboratories.
Shown are actives, neighbours in structure and some others; about 3.1% of the full set was active somewhere.
ERa coact inh: blocks coactivator binding to human estrogen receptor alpha; P03372; TR-FRET ER-alpha LBD / SRC-1 peptide, estradiol-bound; inhibition, % at 25.6 µM; hit rate 1.7% among 86,000; AID 629; in the data active = inhibition above about 50%;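 also: 0% = receptor plus peptide control and 100% = peptide only without receptor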
Mac1 fbg inh: CD11b/CD18-fibrinogen binding inhibition. inhibition, % at 10 µM. hit rate 0.54% among 93,000. K562 CD11b/CD18 adhesion to fibrinogen, ATPlite luminescence; Mn2+ added to activate the integrin. P05107+P11215;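 active = primary inhibition of 50% or more at 10 µM, then 40% or more on retest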
ERa coact pot: enhances coactivator binding to human estrogen receptor alpha | P03372 | TR-FRET ERalpha-LBD/SRC-Cy5 coactivator binding, 2 h; 100 = basal binding, no effect | coactivator binding (% of control), % at 25.6 µM | hit rate 1.3% among 86,000; in the data active = activity above about 200%;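 also: binding measured in presence of low estradiol as agonist stimulus; 0% = peptide alone without receptor and 100% = receptor with peptide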
Mac1 fbg enh: increases human CD11b/CD18 adhesion to fibrinogen | P05107+P11215 | hit rate 0.07% among 93,000 | activation, % at 10 µM | K562 CD11b/CD18 adhesion to fibrinogen, ATPlite luminescence;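 active = 10 µM primary screen giving 50% or more activity, confirmed by 40% or more on retest at that dose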
ERb coact inh: ER-beta (human) coactivator binding inhibition | AID 633 | TR-FRET ER-beta LBD / SRC1-Cy5 peptide binding; receptor agonist-loaded with 1 µM estradiol | inhibition, % at 25.6 µM | hit rate 1.3% among 86,000;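 active = compounds whose percent inhibition of the receptor-coactivator binding signal exceeds about 50% in the single-dose screen, limit read from the data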;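 also: 0% = receptor plus peptide wells without compound and 100% = peptide-only wells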
Target sequence (Q92731 whole entry, looked up, the tested form may be a part): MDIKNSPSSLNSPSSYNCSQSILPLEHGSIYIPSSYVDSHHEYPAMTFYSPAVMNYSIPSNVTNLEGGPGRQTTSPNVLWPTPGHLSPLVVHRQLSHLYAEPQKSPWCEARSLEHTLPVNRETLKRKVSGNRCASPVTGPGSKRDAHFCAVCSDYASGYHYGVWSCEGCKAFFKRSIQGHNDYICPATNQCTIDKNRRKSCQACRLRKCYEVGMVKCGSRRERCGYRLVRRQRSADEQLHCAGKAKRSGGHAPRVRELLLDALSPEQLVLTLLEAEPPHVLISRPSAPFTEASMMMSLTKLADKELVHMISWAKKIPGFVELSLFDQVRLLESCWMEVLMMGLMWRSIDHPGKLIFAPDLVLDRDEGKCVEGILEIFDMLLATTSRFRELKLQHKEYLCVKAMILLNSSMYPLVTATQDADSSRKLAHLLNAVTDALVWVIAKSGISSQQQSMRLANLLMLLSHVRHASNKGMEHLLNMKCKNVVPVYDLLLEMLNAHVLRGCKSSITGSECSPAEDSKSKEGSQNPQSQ
Active calls of the source: *; / = not tested or not shown; [ ] = dose if it differs, or a comment.

SMILES	ERa coact inh	Mac1 fbg inh	ERa coact pot	Mac1 fbg enh	ERb coact inh
Cn1c2ccccc2c(=O)c2c(=O)n(C3CCCCCC3)c(C3CCCCC3)nc21	/	26	/	-6	/
Cn1c(-c2ccc(N)cc2)nc2ccccc21	3	3	650*[fluorescence artefact?]	0	-7
CCOC(=O)c1[nH]c2ccc(OC)cc2c1NC(=O)c1nonc1C	-2	12	124	-2	0
O=C(Nc1ccc2c(c1)OCO2)C1CCN(S(=O)(=O)c2cccs2)CC1	5	/	92	/	4
O=C(NCc1ccco1)c1cccc(S(=O)(=O)N2CCOCC2)c1	-1	-8	109	-5	2
Cc1nn(-c2ccccc2)c(C)c1NC(=O)Cc1cccs1	59*[fluorescence artefact?]	/	62	/	53*
O=S(=O)(Nc1nc2ccccc2nc1N1CCN(c2ccccn2)CC1)c1ccc(Cl)cc1	/	102*	/	-13	/
CCCCn1c(CN2C(=O)c3ccccc3C2=O)nc2ccccc2c1=O	58*[fluorescence artefact?]	13	179	0	51*[fluorescence artefact?]
COc1nc2ccc(C)cc2cc1-c1noc(-c2cccnc2)n1	19	-33	241*[fluorescence artefact?]	74	22
Cc1cc(S(=O)(=O)Nc2ccccc2C(=O)O)ccc1Cl	2	13	123	-5	-8
CC(=O)C1=C(C)NC(SCSc2ccccc2)=C(C#N)C1c1cccnc1 (centres undefined)	4	/	88	/	4
Cn1c2ccccc2c(=O)c2c(=O)n(C3CCCCC3)c(-c3cccs3)nc21	30	-1	436*[fluorescence artefact?]	-4	4
Cc1ccc2[nH]c(=O)c(C(c3nnnn3C(C)(C)C)N(Cc3ccco3)CC3CCCO3)cc2c1 (centres undefined)	-18	0	127	-6	-7
Fc1ccc(NCc2cccnc2)cc1F	62*	-1	120	-1	-2
COc1ccccc1NCCC(=O)OCC(=O)NCc1ccco1	77*[fluorescence artefact?]	7	30	0	61*[fluorescence artefact?]
COc1cc2nc(N3CCNCC3)nc(N)c2cc1OC	87*[fluorescence artefact?]	-6	89	3	-8
Cc1ccc(NC(=O)Cn2nnc(C(=O)Nc3ccc(C)c(C)c3)c2N)cc1	70*[fluorescence artefact?]	21	149	4	26
Cc1ccc(S(=O)(=O)c2cc3c(=O)n4ccccc4nc3n(Cc3ccco3)c2=N)cc1	47	6	83	2	63*[fluorescence artefact?]
CCOC(=O)c1c(C)oc2c1c(C=NC1CCS(=O)(=O)C1)c(O)c1ccccc12 (centres undefined)	70*	/	79	/	44
Cc1cc(C)cc(C(=O)N2CC(C)OC(C)C2)c1 (centres undefined)	-1	0	117	0	16
CN=c1scc(C)n1/N=C/c1ccc(O)c(O)c1O	97*[fluorescence artefact?]	0	17	15	100*[fluorescence artefact?]
O=C(O)c1cc2nc(-c3ccc(F)cc3)cc(C(F)(F)F)n2n1	25	5	60	0	36
Cc1ccc(CN2CCN(CC(=O)NC(C)c3ccc4c(c3)OCCO4)C2=O)cc1 (centres undefined)	-1	5	119	-6	0
O=[N+]([O-])c1ccc(Cl)c(/C=N/n2c(-c3cccnc3)n[nH]c2=S)c1	/	8	/	-1	/
C/C(=N\NC(=O)c1ccccc1)c1ccc(NC(=O)c2cccs2)cc1	/	-10	/	2	/
SMILES	ERa coact inh	Mac1 fbg inh	ERa coact pot	Mac1 fbg enh	ERb coact inh
COc1ccc2c(c1)c(=O)oc1cc(OCC(=O)NC3CCCCC3)ccc12	71*	-7	157	-2	72*
O=C(Nc1nc(-c2cccs2)cs1)c1ccc(S(=O)(=O)N2CCCC2)cc1	13	31	190	-6	51*[fluorescence artefact?]
CCOC(=O)c1c(C)nc2c(c1-c1ccc(Cl)cc1)C(=O)CC(C)(C)C2	/	-11	/	6	/
COCCN1Cc2cccc(C(=O)Nc3cc(C)cc(C)c3)c2C1=O	-1	-3	109	18	4
O=C(CSc1nc2ccccc2n1CC(=O)NCc1ccccc1)NCc1ccco1	-3	-17	91	0	2
COc1ccc(C(=O)CSc2nnc(-c3ccccn3)n2Cc2ccco2)cc1	14	-8	271*[fluorescence artefact?]	-8	14
CCn1c(=NC(=O)c2ccc(N3C(=O)CCC3=O)cc2)sc2c(OC)ccc(OC)c21	33	-16	403*	90	22
CCCCn1nnnc1SCC(=O)Nc1ccc2c(c1)OCO2	14	-7	96	2	29
Cn1c(SCC(=O)N2CCOCC2)nc2cccnc21	19	-2	435*[fluorescence artefact?]	1	22
Cc1cccc(NC(=O)CSc2nc3c(oc4ccccc43)c(=O)n2-c2ccccc2)c1	/	-10	/	52	/
CC1(C)CC(=O)CC(=O)/C1=N\Nc1c(Cl)cc(Cl)cc1Cl	/	-4	/	4	/
O=C(O)CCCNc1cc(N2CCC3(CC2)OCCO3)c2noc3c2c1C(=O)c1ccccc1-3	27	/	41	/	88*[fluorescence artefact?]
COc1ccccc1-c1nnc2n1N=C(c1ccc(O)c(O)c1)CS2	60*[fluorescence artefact?]	31	50	1	75*[fluorescence artefact?]
O=S(=O)(Nc1nc2ccccc2s1)c1ccc(Br)s1	-19	101*	76	-12	-16
COc1ccccc1Oc1ccc(S(=O)(=O)NCc2ccccn2)cc1	3	68*	120	-7	5
Cc1nn(CC(=O)NCc2ccccc2)c(=O)c2ccccc12	-19	-4	99	-1	-20
CCOCC(=O)Nc1cccc(C(=O)OCC)c1	60*	-6	116	1	-4
O=C1C2CCCN2c2ccc(S(=O)(=O)N3CCOCC3)cc2N1Cc1cccc(C(F)(F)F)c1 (centres undefined)	/	1	/	142*	/
COc1cccc(N(CC(=O)NCCSc2ccc(Cl)cc2)S(C)(=O)=O)c1	-3	-50	110	4	-4
CC(=O)Nc1nc(C(=O)Nc2c(C)n[nH]c2C)cs1	-6	8	116	0	-3
N#C/C=C(/N)N1CCN(c2ccc(Cl)c(Cl)c2)CC1	/	4	/	-2	/
COc1ccc(Cn2c(SCc3ccccc3C)nc3cc(OC)c(OC)cc3c2=N)cc1	/	-3	/	135*	/
CCOC(=O)c1ccc(NC(=O)CCOc2ccccc2)cc1	-1	0	659*[fluorescence artefact?]	0	-3
CNc1nc(OCC(F)(F)F)nc(N2CCN(C34CC5CC(CC(C5)C3)C4)CC2)n1	-9	/	126	/	-10
CCOc1ccc(C(=O)Nc2nnn(CC)n2)cc1	1	12	90	-3	4
SMILES	ERa coact inh	Mac1 fbg inh	ERa coact pot	Mac1 fbg enh	ERb coact inh
O=C(CSc1nnc(-c2ccccc2)c(-c2ccccc2)n1)NCc1ccco1	-9	/	98	/	-1
O=C(c1ccco1)N1CCN(c2ccc(Cl)cc2)CC1	6	/	121	/	-4
CCOC(=O)CC(=O)CSc1ncnc2c1oc1ccccc12	-13	8	112	-2	-12
O=C(Nc1nc(-c2ccc(S(=O)(=O)N3CCCCCC3)cc2)cs1)c1ccccc1	-10	0	696*[fluorescence artefact?]	38	-4
c1ccc2c(c1)CC1(CCCC1)n1nnnc1-2	7	0	124	1	5
Cc1ccc2c(Cl)cc(Cl)c(OCC(=O)NC(=O)NCc3ccco3)c2n1	31	-10	90	-3	22
